According to PubChem BioAssay AID652067 (The Scripps Research Institute Molecular Screening Center, 2013):
The whole screen tested about 370,000 compounds, of which about 5,400 (1.5%) were called active. The entries come from a sample that favours actives as a whole. Unmarked numbers belong to inactive results.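 Rule for the calls: active = activation above the mean of all tested compounds plus 3 SD (cut at about 5.5% in these data); inactive = the rest.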

System: DAF-12 nuclear receptor (Haemonchus contortus)
Assay: hcDAF-12 driven luciferase reporter activation – cell-based, luminescence, HEK293, lit1-tk-luc reporter, primary screen (AID 652067);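 note: 100% = response to 3 µM Δ7-dafachronic acid high control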
Conditions: HEK293 hcDAF-12 lit1-tk-luc reporter, at 6.8 µM, stronger effect = higher value, 0% DMSO, 100% Δ7-dafachronic acid

SMILES	activation
CC(C)(C)C(c1nc2ccccc2[nH]1)n1c(Cc2csc3ccccc23)nc2ccccc21 (centres undefined)	6.12% (active)
NC(=O)CSc1c[nH]c2ccccc12	6.34% (active)
Cc1nn(CCOc2ccccc2)c(=O)n1-c1ccccc1F	6.6% (active)
COc1ccc(CSc2nnc(SCC(=O)Nc3ccccc3C(F)(F)F)s2)cc1	-0.61%
O=C(COc1ccccc1Cl)Nc1ccccc1C(=O)NC1CC1	0.7%
O=C(NCc1ccccc1)[C@H]1CCCN1C(=O)[C@H]1CCCN1C(=O)c1cc(F)cc(F)c1	0.44%
COc1ccccc1S(=O)(=O)c1c(C)cc(C)[nH]c1=O	0.35%
CCOC(=O)c1ccccc1NC(=O)COC(=O)CCC(=O)N1CCOCC1	-0.53%
O=C(CNC(=O)c1ccc2ccccc2c1)Nc1ncccc1O	0.18%
COC(=O)[C@H](C(C)C)N1CCc2nnn(Cc3ccc(C)cc3)c2-c2ccccc2S1(=O)=O	-1.76%
CSc1ccc(Oc2cccc3c2S(=O)(=O)N([C@H](C)c2ccccc2)C[C@@H](COCc2ccccc2)O3)cc1C	0.01%
CSc1ncccc1C(=O)OCC(=O)N1CCOCC1	-1.11%
O=C(NCC(=O)N1CCN(c2ccccc2O)CC1)c1ccc2ccccc2c1	6.1% (active)
Cc1ccc(N/C=C/C(=O)c2ccccc2)cc1C	15% (active)
CC(=O)Nc1nc2ncccn2c1-c1ccc(C(F)(F)F)cc1	-1.9%
O=C(c1cc(COc2ccc(F)cc2F)on1)N1CCOCC1	1.67%
C=C(C)C#CC(Cc1ccccc1)NCC1CC1 (centres undefined)	-1.73%
NNC(=O)C1CCCn2c1nc1sc3c(c1c2=O)CCCC3 (centres undefined)	8.63% (active)
c1ccc2c(CCN3CCNC[C@H]3Cc3cccc4ccccc34)cccc2c1	-0.26%
Cc1cc2nnc(SCC(=O)N3CCN(c4ccccc4)CC3)n2c(N)n1	-2.55%
CCOC(=O)[C@@]12CN(C(=O)OC(C)(C)C)CC=C1N(Cc1ccc(OC)cc1)C(=O)[C@H]2CC(=O)NCc1ccc(OC)c(OC)c1	-1.83%
CCOc1ccccc1C(=O)N1CCC[C@@H]1C(=O)N1CCC[C@H]1C(=O)NCc1ccccc1	-0.98%
COc1ccc(-c2ccc3c(n2)CCCN3S(=O)(=O)c2ccc(C)cc2)cc1	-0.08%
COc1ccccc1NC(=O)c1c(Br)cnn1C	-1.66%
